# According to PubChem BioAssay (NCATS):
# Several values for one entry are separate records, joined by “and”; a condition that tells them apart may be missing. Equal entries are not always repeated. Records with an inconclusive call do not appear. Entries that show only a call come without a potency. Activity calls are given as the source filed them. The call rests on the fitted dose curve; in most records, active means well fitted curve in the direction sought with a large enough effect; inconclusive means small, poorly fitted or top-dose-only effect, or another doubt; inactive means no such curve, though single readings can be large; an effect the other way counts as inactive or inconclusive.
# Legend:
# [1] = target: Ubiquitin carboxyl-terminal hydrolase 2 (Homo sapiens) (UniProt O75604); experiment: qHTS for Inhibitors of Ubiquitin-specific Protease USP2a Using CHOP2 as the Reporter: K484 Substrate (AID 652173); settings: USP2 cleavage of DiUb K48 IQF substrate, fluorescence; series mostly up to 57.5 µM;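 further: cleavage of internally quenched K48 di-ubiquitin substrate measured as rising fluorescence over time; nearly all actives have a fitted effect of over 70% in size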; further: potency means the concentration at half of the fitted maximal effect
# Chain of Ubiquitin carboxyl-terminal hydrolase 2 (Homo sapiens) (O75604 whole entry, looked up): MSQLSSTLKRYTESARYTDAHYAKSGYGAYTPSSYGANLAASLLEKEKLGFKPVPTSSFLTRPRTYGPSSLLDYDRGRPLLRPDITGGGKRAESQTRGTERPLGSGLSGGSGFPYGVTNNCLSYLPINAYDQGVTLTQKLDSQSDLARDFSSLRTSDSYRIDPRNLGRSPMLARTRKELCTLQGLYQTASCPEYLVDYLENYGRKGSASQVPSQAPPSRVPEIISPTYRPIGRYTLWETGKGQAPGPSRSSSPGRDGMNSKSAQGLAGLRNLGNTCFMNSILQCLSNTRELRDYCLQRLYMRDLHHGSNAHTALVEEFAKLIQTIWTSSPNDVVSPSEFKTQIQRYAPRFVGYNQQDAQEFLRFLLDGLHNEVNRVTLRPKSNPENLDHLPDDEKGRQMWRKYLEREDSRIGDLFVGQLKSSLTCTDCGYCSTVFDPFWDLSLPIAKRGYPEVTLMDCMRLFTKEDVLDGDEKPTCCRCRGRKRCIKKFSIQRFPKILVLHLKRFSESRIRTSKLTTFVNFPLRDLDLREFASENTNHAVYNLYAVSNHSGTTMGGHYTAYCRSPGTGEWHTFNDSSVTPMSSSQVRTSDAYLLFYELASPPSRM
# Procedure, shortened: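 Kinetic fluorescence (Ex 525/Em 598) tracked cleavage of an internally quenched K48 di-ubiquitin substrate, added as a 100 nM solution. The enzyme was added as a 5 nM USP2 solution before compound pinning, with no-enzyme controls. Buffer: Tris pH 8, beta-mercaptoethanol, CHAPS.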
# [2] = qHTS for Inhibitors of Ubiquitin-specific Protease USP2a Using CHOP2 as the Reporter: Cytotox Assay (AID 652170); settings: HCT116 viability, CellTiter-Glo luminescence, 72 h; series mostly up to 46.1 µM; further: nearly all actives have a fitted effect of over 70% in size; further: potency means the concentration at half of the fitted maximal effect
# Procedure, shortened: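 Cytotoxicity read as ATP luminescence (CellTiter-Glo) after 72 hr compound treatment at 37 deg C. Cells: HCT116, 600/well in DMEM plus 10% FBS. Normalization between DMSO-treated cells and cell-free wells.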
# [3] = target: Tyrosine-protein kinase Yes (Homo sapiens) (UniProt P07947); experiment: qHTS for small molecule inhibitors of Yes1 kinase: Primary Screen (AID 686947); settings: Yes1 kinase biochemical qHTS inhibition; series mostly up to 76.9 µM; further: nearly all actives have a fitted effect of over 60% in size; further: potency means the concentration at half of the fitted maximal effect
# Chain of Tyrosine-protein kinase Yes (Homo sapiens) (P07947 whole entry, looked up): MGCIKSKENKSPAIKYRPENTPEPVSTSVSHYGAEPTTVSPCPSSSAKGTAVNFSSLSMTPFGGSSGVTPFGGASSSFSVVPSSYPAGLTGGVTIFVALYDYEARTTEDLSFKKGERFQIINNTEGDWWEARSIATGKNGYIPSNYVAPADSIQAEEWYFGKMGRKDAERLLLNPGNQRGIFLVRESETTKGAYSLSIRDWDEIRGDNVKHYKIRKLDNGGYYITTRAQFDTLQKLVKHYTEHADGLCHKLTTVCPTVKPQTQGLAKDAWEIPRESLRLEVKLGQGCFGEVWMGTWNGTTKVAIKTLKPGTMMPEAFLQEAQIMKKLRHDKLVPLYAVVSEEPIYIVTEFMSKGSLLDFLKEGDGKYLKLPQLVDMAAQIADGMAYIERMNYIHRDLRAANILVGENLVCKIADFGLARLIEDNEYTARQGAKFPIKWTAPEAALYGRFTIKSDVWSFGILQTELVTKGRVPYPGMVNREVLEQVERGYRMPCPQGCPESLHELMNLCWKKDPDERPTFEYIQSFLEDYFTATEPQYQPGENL
# Procedure, shortened: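 In this qHTS format, inhibition is expressed relative to DMSO controls with enzyme (maximum) and without enzyme (minimum). The 60 min room-temperature reaction uses 0.1 mM ATP, with ADP detected by luminescence.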
# [4] = qHTS for small molecule inhibitors of Yes1 kinase: Counter Assay (AID 686950); settings: series mostly up to 76.9 µM;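 further: no kinase present so only ADP-Glo detection of a fixed ADP amount is tested; luminescence from ADP-Glo reporting ADP in a fixed ATP and ADP mixture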
# Procedure, shortened: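 No kinase present; 0.08 mM ATP + 0.02 mM ADP in 50 mM Tris pH 7.5, 10 mM MgCl2, 150 mM NaCl, 1 mM DTT; 20 min compound preincubation, 60 min RT, ADP-Glo luminescence, normalized to ATP/ADP (max) and ATP-only (min).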
compound,measurement,setting,value
Cc1ccc(-c2cc(C(=O)Nc3ccc(S(C)(=O)=O)cc3)c3ccccc3n2)cc1C,Potency,[1],6850 nM (active)
N#Cc1cnc(N[S+](=O)([O-])c2ccc(Nc3nc(-c4ccccc4)cs3)cc2)s1,Potency,[2],inactive
same,Potency,[1],inactive
O=C(Nc1nc(-c2ccccc2)cs1)c1ccncc1NS(=O)(=O)c1ccccc1F,Potency,[1],2430 nM (active)
COc1cccc(-c2csc(NC(=O)c3ccncc3NS(=O)(=O)c3ccc(C)cc3)n2)c1,Potency,[1],1720 nM (active)
Cc1ccc(S(=O)(=O)Nc2cnccc2C(=O)Nc2nc(-c3ccc(Oc4ccccc4)cc3)cs2)cc1,Potency,[2],20900 nM (active)
same,Potency,[1],2170 nM (active)
c1ccc(-c2[nH]ncc2-c2ccnc(-c3ccc(OCCn4ccnc4)cc3)c2)nc1,Potency,[3],4.63 µM (active)
same,outcome,[4],inactive
CNC(=O)c1cc(-c2ccc(F)cc2)cc(-c2ccc(S(=O)(=O)N3CCCC3)cc2)c1N,Potency,[3],inactive
same,outcome,[4],inactive
CC(Oc1cc(-n2cnc3ccc(OCC4CCN(C)CC4)cc32)sc1C(N)=O)c1ccccc1Cl (stereo not given),Potency,[3],1.64 µM (active)
N#Cc1c(NC(=O)c2ccccc2F)sc2c1CCCC2,Potency,[3],inactive
same,outcome,[4],inactive
COc1ccc(Nc2ncc(-c3ccccc3)o2)cc1OC,Potency,[3],1.16 µM (active)
COC(=O)c1cncc(C=Cc2c(C)cc(O)cc2C)c1,Potency,[3],1.3 µM (active)
same,outcome,[4],inactive
Fc1ccc(-c2cc(-c3cn[nH]c3-c3ccccn3)ccn2)cc1,Potency,[3],29.2 µM (active)
same,outcome,[4],inactive
O=C1Nc2ccccc2C1=C1CCc2cc(O)ccc21,Potency,[3],9.23 µM (active)
same,outcome,[4],inactive
Cc1c2ccc(N(C)c3ccnc(Nc4cccc(S(N)(=O)=O)c4)n3)cc2nn1C,Potency,[3],0.519 µM (active)
same,outcome,[4],inactive
CS(=O)(=O)CCNCc1nc(-c2ccc3ncnc(Nc4ccc(F)c(Cl)c4)c3c2)cs1,Potency,[3],4.63 µM (active)
same,outcome,[4],inactive
COC(=O)Nc1nc2ccc(Oc3ccc(NC(=O)Nc4cc(C(F)(F)F)ccc4F)cc3)cc2s1,Potency,[3],inactive
same,outcome,[4],inactive
O=C(OC1CNC(C#Cc2cc3ncnc(Nc4ccc5c(ccn5Cc5cc(F)ccc5F)c4)c3s2)C1)N1CCOCC1 (stereo not given),Potency,[3],29.2 µM (active)
same,outcome,[4],inactive
CS(=O)(=O)Nc1cccc(-c2ccc3c(NC(=O)C4CC4)n[nH]c3c2)c1,Potency,[3],11.6 µM (active)
same,outcome,[4],inactive
NS(=O)(=O)c1ccc(Nc2cc(-c3ccc(O)c(F)c3)[nH]n2)cc1,Potency,[3],5.82 µM (active)
same,outcome,[4],inactive
COc1ccc(-c2ccncc2)cc1C(N)=O,Potency,[3],inactive
same,outcome,[4],inactive
Cc1cc(-c2ccccn2)cc(C)c1C=Cc1cncc(-c2nn[nH]n2)c1,Potency,[3],2.07 µM (active)
same,outcome,[4],inactive
Cc1ccc(NC(=O)c2ccnc(N3CCCC3)c2)cc1-c1ccc(C(=O)NCC2CC2)cc1,Potency,[3],inactive
same,outcome,[4],inactive
Cn1c(-c2nonc2N)nc2cnccc21,Potency,[3],inactive
same,outcome,[4],inactive
CN1CCC(C(=O)Nc2n[nH]c3nc(-c4ccc(O)cc4)c(Br)cc23)CC1,Potency,[3],36.8 µM (active) and 23.2 µM (active)
O=C(Nc1n[nH]c2nc(-c3ccco3)c(Br)cc12)C1CC1,Potency,[3],8.23 µM (active)
same,outcome,[4],inactive
Cc1ccc(O)cc1Nc1ccnc2cc(-c3ccccn3)ccc12,Potency,[3],0.0073 µM (active)
same,outcome,[4],inactive
CCn1c(-c2nonc2N)nc2ccccc21,Potency,[3],inactive
same,outcome,[4],inactive
O=C(Nc1n[nH]c2cc(-c3cc(F)ccc3F)ccc12)C1CC1,Potency,[3],26 µM (active)
same,outcome,[4],inactive
Fc1ccc(-c2nn3ccccc3c2-c2ccncc2)cc1,Potency,[3],23.2 µM (active)
Cc1ccc(O)cc1Nc1ccnc2ccc(S(C)(=O)=O)cc12,Potency,[3],0.0021 µM (active)
same,outcome,[4],inactive
CNC(=O)c1ncccc1Nc1nc(Nc2cc3c(cc2OC)CCCN3C(=O)CN(C)C)nc2[nH]ccc12,Potency,[3],inactive
Cc1cc(O)cc(C)c1C=Cc1cncc(C(=O)N(C)C)c1,Potency,[3],23.2 µM (active)
CC(C)c1ccc(-c2cc(-c3cn[nH]c3-c3ccccn3)ccn2)cc1,Potency,[3],23.2 µM (active)
COc1cccc(C=NNc2ncnc3c2cnn3-c2cccc(OC)c2)c1,Potency,[3],7.33 µM (active)
same,outcome,[4],inactive
COc1ccc(-c2cc(-c3cn[nH]c3-c3ccccn3)ccn2)cc1,Potency,[3],14.6 µM (active)
same,outcome,[4],inactive
COc1ccc(CNC(=O)c2ccc(-c3cc(-c4nnc(C)o4)ccc3C)cc2)cc1,Potency,[3],inactive
same,outcome,[4],inactive
COc1ccc(-c2nn3ncccc3c2-c2ccnc(Nc3cccc(C(F)(F)F)c3)n2)cc1,Potency,[3],0.582 µM (active)
same,outcome,[4],inactive
CCn1c(-c2nonc2N)nc2cncc(C(=O)N3CCC(N)C3)c21 (stereo not given),Potency,[3],inactive
NC(=O)c1cccc(Nc2nccc(Nc3cccc4[nH]ncc34)n2)c1,Potency,[3],0.0292 µM (active)
same,outcome,[4],inactive
CS(=O)(=O)Nc1ccc(-c2cc(-c3ccccc3)cc(C(N)=O)c2N)cc1,Potency,[3],13 µM (active)
same,outcome,[4],inactive
c1ccc(-c2nc3n(c2-c2ccc4c(c2)OCO4)CCC3)nc1,Potency,[3],inactive
same,outcome,[4],inactive
COc1ccc(-c2nn3ncccc3c2-c2ccnc(Nc3ccc4c(c3)OCCO4)n2)cc1,Potency,[3],0.0292 µM (active)
same,outcome,[4],inactive
Fc1ccc(-c2ncn(C3CCNCC3)c2-c2ccnc(Oc3ccc(F)c(F)c3)n2)cc1,Potency,[3],inactive
NS(=O)(=O)c1cccc(Nc2cc(-c3ccc(F)cc3)[nH]n2)c1,Potency,[3],3.68 µM (active)
same,outcome,[4],inactive
COc1cc(Nc2ncc(-c3ccccc3)o2)cc(OC)c1OC,Potency,[3],0.328 µM (active)
same,outcome,[4],inactive
CCn1c(-c2nonc2N)nc2c(C#CC(C)(C)O)ncc(OCC3CCNCC3)c21,Potency,[3],23.2 µM (active)
same,outcome,[4],inactive
COc1cc2ncn(-c3cc(OCc4ccccc4C(F)(F)F)c(C(C)=O)s3)c2cc1OC,Potency,[3],inactive
same,outcome,[4],inactive
CS(=O)(=O)CCN(CC#N)Cc1ccc(-c2ccc3ncnc(Nc4ccc(OCc5cccc(F)c5)c(Cl)c4)c3c2)o1,Potency,[3],inactive
same,outcome,[4],inactive
CCNC(=O)OC1CNC(C#Cc2cc3ncnc(Nc4ccc(OCc5cccc(F)c5)c(Cl)c4)c3s2)C1 (stereo not given),Potency,[3],8.23 µM (active)
same,outcome,[4],inactive
O=C1NC(=O)C(c2cccc(Cl)c2)=C1Nc1ccc(Cl)c(C(=O)O)c1,Potency,[3],inactive
same,outcome,[4],inactive
c1ccc(Oc2ccc(Nc3ncc(-c4ccccc4)o3)cc2)cc1,Potency,[3],inactive
same,outcome,[4],inactive
NS(=O)(=O)c1ccc(Nc2ncc(-c3ccccc3)o2)cc1,Potency,[3],inactive
same,outcome,[4],inactive
CCn1cc(-c2ccnc3[nH]ccc23)c(-c2cccc(NC(=O)Nc3ccc(OCc4ccccc4)cc3)c2)n1,Potency,[3],9.23 µM (active)
same,outcome,[4],inactive
CCCNc1cccc(-n2ncc3c(NN=Cc4ccncc4)ncnc32)c1,Potency,[3],0.0328 µM (active)
same,outcome,[4],inactive
CC1=C(C(=O)Nc2ccc3[nH]ncc3c2)C(c2ccc(F)cc2)NC(=O)N1 (stereo not given),Potency,[3],26 µM (active)
same,outcome,[4],inactive
CCCN1CCC(c2ccc(Nc3nc(Nc4cc(F)ccc4C(N)=O)c4cc[nH]c4n3)c(OC)c2)CC1,Potency,[3],inactive
same,outcome,[4],inactive
FC(F)(F)CNc1nccc(-c2cnn3ncccc23)n1,Potency,[3],inactive
same,outcome,[4],inactive
COc1cc(C=NNc2ncnc3c2cnn3-c2ccccc2)ccc1O,Potency,[3],0.292 µM (active)
same,outcome,[4],inactive
O=C1NC(=O)C(N2CCc3ccccc32)=C1c1ccc(Cl)cc1,Potency,[3],inactive
same,outcome,[4],inactive
COc1cccc(Nc2nccc(-c3cnn4ncccc34)n2)c1,Potency,[3],inactive
same,outcome,[4],inactive
COc1cc(C=NNc2ncnc3c2cnn3Cc2ccccc2)ccc1O,Potency,[3],0.116 µM (active)
same,outcome,[4],inactive
Nc1ncnc2occ(-c3ccc(NC(=O)Nc4cccc(C(F)(F)F)c4)cc3)c12,Potency,[3],1.64 µM (active)
same,outcome,[4],inactive
O=C(O)c1ccc(Oc2nccc(-c3c(-c4ccc(F)cc4)ncn3C3CCNCC3)n2)cc1,Potency,[3],inactive
same,outcome,[4],inactive
Cc1ccc(Nc2ccnc(Nc3cccc(C(N)=O)c3)n2)cc1O,Potency,[3],0.0292 µM (active)
same,outcome,[4],inactive
NS(=O)(=O)c1ccc(N=Nc2c(O)[nH]c3cccc(CCc4ccncc4)c23)cc1,Potency,[3],inactive
same,outcome,[4],inactive
COc1cc2ncn(-c3cc(OCc4cccs4)c(C(N)=O)s3)c2cc1OC,Potency,[3],1.84 µM (active)
same,outcome,[4],inactive
NS(=O)(=O)c1ccc(N=Nc2c(O)[nH]c3ccc(C(=O)NCc4ccncc4)cc23)cc1,Potency,[3],4.63 µM (active)
same,outcome,[4],inactive
COc1cccc(-n2ncc3c(NN=Cc4cccc(F)c4)ncnc32)c1,Potency,[3],0.146 µM (active)
same,outcome,[4],inactive
NC(=O)c1cc(-c2ccncc2)cc(-c2ccccc2)c1N,Potency,[3],0.519 µM (active)
same,outcome,[4],inactive
COc1cccc(-n2nc(C)c3c(NN=C(C)c4ccncc4)ncnc32)c1,Potency,[3],inactive
same,outcome,[4],inactive
COc1cccc(-n2ncc3c(NN=Cc4ccncc4)ncnc32)c1,Potency,[3],0.0923 µM (active)
same,outcome,[4],inactive
Cc1ccc(-c2cc3c(NC(=O)C4CC4)ncnc3o2)cc1,Potency,[3],0.733 µM (active)
same,outcome,[4],inactive
CC(C)COC(=O)c1ccc2[nH]c(O)c(C=Nc3ccc(S(N)(=O)=O)cc3)c2c1,Potency,[3],9.23 µM (active)
same,outcome,[4],inactive
CNC(=O)c1cncc(C=Cc2ccccc2Cl)c1,Potency,[3],8.23 µM (active)
same,outcome,[4],inactive
O=C(OC1CNC(C#Cc2cc3ncnc(Nc4ccc(Cc5ccccc5)cc4)c3s2)C1)N1CCOCC1 (stereo not given),Potency,[3],2.07 µM (active)
same,outcome,[4],inactive
Cc1ccc2c(-c3ccnc(Nc4cccc(C(F)(F)F)c4)n3)c(-c3ccccc3)nn2n1,Potency,[3],0.146 µM (active)
same,outcome,[4],inactive
Cc1nn(C)c2cc(N(C)c3ccnc(Nc4cccc(S(N)(=O)=O)c4)n3)ccc12,Potency,[3],1.16 µM (active)
same,outcome,[4],inactive
CC1=C(C(=O)Nc2cc(Cl)c3[nH]ncc3c2)C(c2ccc(C(F)(F)F)cc2)CC(=O)N1 (stereo not given),Potency,[3],2.6 µM (active)
same,outcome,[4],inactive
NC(=O)c1sc(-n2cnc3ccccc32)cc1OCc1ccccc1Br,Potency,[3],18.4 µM (active)
same,outcome,[4],inactive
CCn1c(-c2nonc2N)nc2c(N3CCCC3)nccc21,Potency,[3],inactive
same,outcome,[4],inactive
CS(=O)(=O)CCNCc1ccoc1-c1ccc2ncnc(Nc3ccc(OCc4ccccc4)cc3)c2c1,Potency,[3],3.68 µM (active)
same,outcome,[4],inactive
